From PubChem BioAssay
KB-V1 MDR tox: qHTS assay for MDR1-selective chemotherapeutics: Primary screen using the drug-selected MDR subline cells KB-V1; KB-V1 MDR cells viability, CellTiter-Glo, 72 h; Potency, µM (doses to about 46.1 µM), hits mostly cytotoxic; 3.4% of 400,000 active; AID 1347076, 2019; further: potency means the concentration at half of the fitted maximal effect; on the % scale 0 is the no-effect control and ±100 the full control effect; nearly all actives have a fitted effect of over 60% in size
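Potencies derive from concentration-effect curves fitted to normalized luminescence (CellTiter-Glo) of KB-V1 cells treated for 72 h at 37 degrees C in phenol-red-free DMEM containing 10% FBS.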
IL1B secr inh: qHTS for Inhibitors of Inflammasome Signaling: IL-1-beta AlphaLISA Primary Screen | 4.7% of 360,000 active | activity change, % at 57.5 µM | THP-1 LPS/ATP IL-1B secretion, AlphaLISA, 16 h; stronger effect = lower value; in the data active means activity change below about -50%; inconclusive means mostly about -30% to -49%; further: on the % scale 0 is the no-effect control and ±100 the full control effect
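Secreted IL-1B measured by AlphaLISA bead assay after 16 h compound exposure of THP-1 cells; compounds (final up to 57.5 uM) added 1 h before LPS (250 ng/mL) and ATP (1.25 mM) stimulation; lower signal means less secretion.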
MCF10A rereplic: A quantitative high throughput screen for small molecules that induce DNA re-replication in MCF 10a normal breast cells; MCF 10A DNA re-replication, Hoechst nuclear intensity, 48 h; Potency, µM (titrated, usually from 46.1 µM), for the others: at the top dose activity, positive = re-replication, usual class: activators; 2.9% of 350,000 active; further: potency means the concentration at half of the fitted maximal effect; % of control where 0% means no effect; nearly all actives have a fitted effect of over 50% in size
KB-3-1 tox: qHTS assay for MDR1-selective chemotherapeutics: Primary screen using the parental adenocarcinoma cell KB-3-1. Potency, µM (highest dose often 46.1 µM), most hits filed as cytotoxic. KB-3-1 viability, CellTiter-Glo ATP luminescence, 72 h. 1.4% of 400,000 active; further: potency means the concentration at half of the fitted maximal effect; on the % scale 0 is the no-effect control and ±100 the full control effect; nearly all actives have a fitted effect of over 60% in size
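Cytotoxicity in the drug-sensitive parental line KB-3-1 was scored as loss of CellTiter-Glo luminescence following 72 h incubation with compound. Values come from curve fitting of normalized concentration-response data.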
SW480 rereplic: A quantitative high throughput screen for small molecules that induce DNA re-replication in SW480 colon adenocarcinoma cells | AID 624297, 2012 | SW480 DNA re-replication, Hoechst DNA content imaging, 48 h | 1.8% of 340,000 active | Potency, µM (titrated, usually from 46.1 µM), inactives show at the top dose re-replication activation, hits mostly activators; further: potency means the concentration at half of the fitted maximal effect; % of control where 0% means no effect; nearly all actives have a fitted effect of over 55% in size
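Image-based DNA-content assay: after two days of treatment, nuclei were labelled with the DNA dye Hoechst and imaged, and hits were compounds raising the count of nuclei showing high fluorescence intensity.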
* hit, by the source's call; i = inactive; ? = inconclusive; / = not tested or not shown. Compounds with a hit are over-represented: about 9.9% of the library has one in this group of screens. Unless noted, the call rests on the fitted dose curve; in most records, active means well fitted curve in the direction sought with a large enough effect; inconclusive means small, poorly fitted or top-dose-only effect, or another doubt; inactive means no such curve, though single readings can be large; an effect the other way counts as inactive or inconclusive.

SMILES	KB-V1 MDR tox	IL1B secr inh	MCF10A rereplic	KB-3-1 tox	SW480 rereplic
COc1ccc(NC(=O)N2CCCC(C(=O)NCCc3ccccc3)C2)cc1 (stereo not drawn)	23µM*	6	13%	i	2%
CCN(CC)S(=O)(=O)c1cccc(C(=O)NCC2CCCO2)c1 (stereo not drawn)	i	25	23µM*	i	?
Cc1ccc(S(=O)(=O)c2nc(S(C)(=O)=O)sc2N2CCN(C)CC2)cc1	i	?	0%	i	-10%
COc1ccc(C)cc1NC(=O)CSc1nnc(-c2ccccn2)n1Cc1ccco1	12µM*	-3	-1%	i	0%
COc1ccc(N(C(=O)c2cccnc2)S(=O)(=O)c2ccc(Cl)cc2)cc1	i	-16	-3%	i	3%
CN(C(=O)CN1C(=O)S/C(=C\c2ccc(Cl)cc2)C1=O)C1CCS(=O)(=O)C1 (stereo not drawn)	i	?	4%	i	8%
CC1CN(C(=O)CCNS(=O)(=O)c2ccc(Br)cc2)CC(C)O1 (stereo not drawn)	i	7	5%	i	-2%
COC(=O)c1ccccc1NC(=O)C1CC(=O)N(c2ccc(C)c(C)c2)C1 (stereo not drawn)	21µM*	17	?	i	87%
CCC(C)c1ccccc1NC(=O)CN1CCN(C/C=C/c2ccccc2)CC1 (stereo not drawn)	i	-12	18%	i	14%
CCOc1ccc(-n2c(SCC(=O)NCc3ccco3)nc3ccccc3c2=O)cc1	i	54	-2%	i	-7%
CC(=O)c1ccc(NC(=O)CSc2nc(C3CCCC3)nc3c2c(=O)n(C)c(=O)n3C)cc1	i	/	/	i	/
Cc1ccc2cc3c(N)c(C(=O)N4CCOCC4)sc3nc2c1	i	-24	1%	i	2%
O=C1Nc2ccccc2/C1=N/N=C/c1ccc(-c2ccc([N+](=O)[O-])cc2)o1	i	46	-1%	i	3%
Cc1c(C)n(CCCN(C)C)c2ncnc(Nc3ccccc3)c12	i	-27	?	i	-21%
CC(C)C(=O)N1CCN(c2ccc(NC(=O)c3ccc4c(c3)OCCO4)cc2Cl)CC1	2.9µM*	-97*	18µM*	?	6%
O=C(NNc1nc(-c2ccccc2)c2cc(Br)ccc2n1)c1ccc(S(=O)(=O)N2CCOCC2)cc1	?	-51*	7%	i	?
COc1ccc(CNC(=O)C2CCCN(C(=O)Nc3ccc(OC)cc3)C2)cc1 (stereo not drawn)	i	19	5%	i	-1%
COc1ccccc1/C=C/C=N/NC(=O)CCn1cnc2ccccc21	i	-7	?	i	21µM*
COc1ccc(NS(=O)(=O)c2ccc(NC(=O)c3ccc(CN4CCOCC4)cc3)cc2)cc1	i	?	?	?	?
O=C(/C=C/c1ccccc1)c1ccc2c(c1)OCO2	i	-7	?	i	?
CN(C)CCCNc1cc(C(C)(C)C)nc2c(-c3ccc(Cl)cc3)cnn12	?	-105*	?	i	?
CCN1C(=O)NC(c2ccccc2)C1=O (stereo not drawn)	i	20	-1%	i	-80%
CCSc1cc(C)nc2c(-c3ccccc3)cnn12	?	24	16%	?	27%
O=C(NC(=S)NNC(=O)c1cnccn1)c1ccc(Cl)cc1	i	20	0%	i	12%
O=[N+]([O-])c1ccc(N2CCN(S(=O)(=O)c3ccc(Cl)c(Cl)c3)CC2)cc1NCCN1CCOCC1	i	8	6%	i	2%
SMILES	KB-V1 MDR tox	IL1B secr inh	MCF10A rereplic	KB-3-1 tox	SW480 rereplic
CC(C)(C)n1nnnc1C(c1ccccc1)N1CCCN(Cc2ccc(F)cc2)CC1 (stereo not drawn)	?	-29	/	i	/
CC(C)NC(=O)C1(C#N)C=C1c1ccccc1 (stereo not drawn)	?	-84*	/	8.2µM*	/
CCSc1nnc(NC(=O)c2cccc(S(=O)(=O)N(C)c3ccc(C)cc3)c2)s1	15µM*	0	?	i	18µM*
O=C(COC(=O)c1ccc(S(=O)(=O)N2CCOCC2)cc1)Nc1ccccc1OC(F)F	i	-4	-3%	i	-6%
COc1ccc(-c2nc(NC(=O)c3ccco3)sc2C)cc1	?	3	/	i	/
CCOC(=O)C1CCN(C(=O)C(CC)c2ccccc2)CC1 (stereo not drawn)	i	15	-2%	i	18µM*
CCOC(=O)C1(Cc2cccc(OC)c2)CCN(C/C=C/c2ccccc2)CC1	i	-92*	16%	i	-20%
O=C(CS(=O)(=O)Cc1ccccc1)Nc1ncccn1	i	-6	14%	i	-4%
Cc1ccc(-c2nn(-c3ccccc3)cc2C2CC(c3cccs3)=NN2C(=O)CCC(=O)O)cc1 (stereo not drawn)	i	14	8%	i	-9%
COc1ccc(Cl)cc1NC(=O)COC(=O)C1COc2ccccc2O1 (stereo not drawn)	i	26	-2%	i	7%
C=CCn1c(NS(=O)(=O)c2ccccc2)c(S(=O)(=O)c2ccc(C)cc2)c2nc3ccccc3nc21	13µM*	-84*	15µM*	?	?
N#Cc1ccc(CN2CCN(C(=O)Cn3nc(C(N)=O)c4ccccc4c3=O)CC2)cc1	i	-8	4%	i	21µM*
CCS(=O)(=O)C1=NN2C(=N)/C(=C\c3ccc(SCc4ccco4)o3)C(=O)N=C2S1	i	2	13%	i	7%
Cc1cccc(COCC(Cc2ccccc2)N2CCN(C(=O)c3cccc(C)c3)CCC2=O)c1 (stereo not drawn)	i	-27	?	i	?
CN(C)CCCN(C(=O)CCc1ccccc1)c1nc2ccc(Br)cc2s1	23µM*	-102*	?	?	0%
Fc1ccc(Oc2nc(-c3ccccn3)nc3ccccc23)cc1	?	/	?	i	63%
Cc1ccc(C)c(N2CCN(S(=O)(=O)c3ccc4oc(=O)c5ncn(C)c5c4c3)CC2)c1	i	/	/	i	/
CC1C/C(=C/c2cccn2C)C(=O)/C(=C/c2cccn2C)C1 (stereo not drawn)	i	-17	4.6µM*	i	?
CCn1cc(/C=N/NC(=O)c2ccc3c(c2)OCO3)cn1	?	7	-1%	i	-4%
N#Cc1c(NC(=O)c2ccc([N+](=O)[O-])o2)sc2c1CCC2	18µM*	-94*	21µM*	5.2µM*	10µM*
Cc1ccc2nc(N(CCCN(C)C)C(=O)c3ccc(S(=O)(=O)N4CCc5ccccc5C4)cc3)sc2c1	21µM*	-96*	5.2µM*	?	?
